Several values for one entry are separate records, joined by “and”; a condition that tells them apart may be missing. Equal entries are not always repeated. The whole screen tested about 5,500 compounds, of which about 2,000 (36%) were called active. Inconclusive results (about 18%) are left out. No stated cut-off is given here; in the data, active means normalized growth mostly below about 0.91 (no sharp cut-off); inconclusive means no clear call, values can overlap the other calls; inactive means mostly above about 0.92. The list shows a part of the results.
Assay: chemical genetic growth profiling, strain panel (AID 1159580);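 further: tested at 20 µM; growth read once vehicle control cultures reached saturation at 30 °C; 1 = growth at the plate median or of vehicle wells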
Conditions: S. cerevisiae deletion strains, growth OD

Measured: normalized growth

Clc1ccc(COC(Cn2ccnc2)c2ccc(Cl)cc2Cl)cc1 (stereo not given)
active: locus YAL013W, strain DEP1, stronger effect = lower value 0.0557 | locus YAL021C, strain ccr4, stronger effect = lower value 0.0668 | locus YAL026C, strain drs2, stronger effect = lower value 0.0618 | locus YAL030W, strain snc1, stronger effect = lower value 0.0554 | locus YBL061C, strain skt5, stronger effect = lower value 0.0644 | locus YBR009C, strain hhf1, stronger effect = lower value 0.0597 | locus YBR021W, strain FUR4, stronger effect = lower value 0.086 | locus YBR023C, strain chs3, stronger effect = lower value 0.0622 | locus YBR171W, strain sec66, stronger effect = lower value 0.0758 | locus YBR229C, strain ROT2, stronger effect = lower value 0.0463 | locus YBR231C, strain swc5, stronger effect = lower value 0.0645 | locus YBR279W, strain paf1, stronger effect = lower value 0.0619 | locus YCL011C, strain gbp2, stronger effect = lower value 0.0566 | locus YCL016C, strain dcc1, stronger effect = lower value 0.0644 | locus YCL029C, strain bik1, stronger effect = lower value 0.06 | locus YCL061C, strain MRC1, stronger effect = lower value 0.0624 | locus YCL069W, strain vba3, stronger effect = lower value 0.0606 | locus YCR088W, strain abp1, stronger effect = lower value 0.0621 | locus YDL005C, strain med2, stronger effect = lower value 0.0718 | locus YDL035C, strain GPR1, stronger effect = lower value 0.0503 | locus YDL040C, strain nat1, stronger effect = lower value 0.0573 | locus YDL074C, strain BRE1, stronger effect = lower value 0.0774 | locus YDL101C, strain DUN1, stronger effect = lower value 0.055 | locus YDL134C, strain PPH21, stronger effect = lower value 0.0501 | locus YDL185W, strain tfp1, stronger effect = lower value 0.0607 | locus YDL192W, strain arf1, stronger effect = lower value 0.0606 | locus YDR001C, strain nth1, stronger effect = lower value 0.0586 | locus YDR069C, strain doa4, stronger effect = lower value 0.0605 | locus YDR101C, strain arx1, stronger effect = lower value 0.0571 | locus YDR137W, strain rgp1, stronger effect = lower value 0.093 | locus YDR150W, strain NUM1, stronger effect = lower value 0.055 | locus YDR159W, strain sac3, stronger effect = lower value 0.0898 | locus YDR162C, strain NBP2, stronger effect = lower value 0.0476 | locus YDR195W, strain ref2 0.131 | locus YDR297W, strain sur2, stronger effect = lower value 0.0541 | locus YDR318W, strain mcm21, stronger effect = lower value 0.061 | locus YDR334W, strain swr1, stronger effect = lower value 0.0622 | locus YDR335W, strain msn5, stronger effect = lower value 0.0604 | locus YDR388W, stronger effect = lower value 0.0583 | locus YDR392W, strain spt3, stronger effect = lower value 0.0764 | locus YDR502C, strain sam2, stronger effect = lower value 0.0603 | locus YEL003W, strain gim4, stronger effect = lower value 0.0531 | locus YEL037C, strain rad23, stronger effect = lower value 0.0573 | locus YEL061C, strain CIN8 (second series), stronger effect = lower value 0.0612 | locus YEL061C, strain CIN8, stronger effect = lower value 0.0491 | locus YER015W, strain faa2, stronger effect = lower value 0.0598 | locus YER016W, strain bim1, stronger effect = lower value 0.0634 | locus YER110C, stronger effect = lower value 0.0724 | locus YER111C, strain swi4, stronger effect = lower value 0.0738 | locus YER155C, strain BEM2 (second series), stronger effect = lower value 0.0963 | locus YER155C, strain BEM2, stronger effect = lower value 0.0618 | locus YER167W, strain BCK2, stronger effect = lower value 0.0498 | locus YFR010W, strain ubp6, stronger effect = lower value 0.0675 | locus YGL078C, strain dbp3, stronger effect = lower value 0.0728 | locus YGL086W, strain mad1, stronger effect = lower value 0.0553 | locus YGL167C, strain pmr1, stronger effect = lower value 0.0771 | locus YGL173C, strain kem1, stronger effect = lower value 0.0703 | locus YGL227W, strain vid30, stronger effect = lower value 0.0629 | locus YGL240W, strain doc1, stronger effect = lower value 0.089 | locus YGL248W, strain PDE1, stronger effect = lower value 0.046 | locus YGL253W, strain hxk2, stronger effect = lower value 0.0531 | locus YGR135W, strain pre9, stronger effect = lower value 0.0589 | locus YGR229C, strain SMI1, stronger effect = lower value 0.0609 | locus YGR252W, strain gcn5, stronger effect = lower value 0.114 | locus YHR013C, strain ard1, stronger effect = lower value 0.0983 | locus YHR027C, strain rpn1, stronger effect = lower value 0.0623 | locus YHR030C, strain SLT2, stronger effect = lower value 0.0501 and 0.104 | locus YHR079C, strain IRE1 (second series), stronger effect = lower value 0.058 | locus YHR079C, strain IRE1, stronger effect = lower value 0.114 | locus YHR094C, strain hxt1, stronger effect = lower value 0.0575 | locus YHR129C, strain ARP1, stronger effect = lower value 0.0576 | locus YHR142W, strain chs7, stronger effect = lower value 0.0716 | locus YHR200W, strain rpn10, stronger effect = lower value 0.0591 | locus YIL066C, strain RNR3, stronger effect = lower value 0.143 | locus YIL073C, strain SPO22, stronger effect = lower value 0.1 | locus YIL125W, strain kgd1, stronger effect = lower value 0.0707 | locus YIR030C, strain dcg1, stronger effect = lower value 0.0577 | locus YJL092W, strain hpr5, stronger effect = lower value 0.0592 | locus YJL095W, strain BCK1 (second series), stronger effect = lower value 0.0566 | locus YJL095W, strain BCK1, stronger effect = lower value 0.0581 and 0.1 | locus YJL115W, strain asf1, stronger effect = lower value 0.0714 | locus YJL129C, strain trk1, stronger effect = lower value 0.0943 | locus YJL134W, strain LCB3, stronger effect = lower value 0.048 | locus YJL154C, strain vps35, stronger effect = lower value 0.0599 | locus YJL164C, strain tpk1, stronger effect = lower value 0.0592 | locus YJL166W, strain qcr8, stronger effect = lower value 0.0601 | locus YJL168C, strain set2, stronger effect = lower value 0.0595 | locus YJL187C, strain SWE1 (second series), stronger effect = lower value 0.0469 | locus YJL187C, strain SWE1, stronger effect = lower value 0.058 | locus YJR043C, strain POL32, stronger effect = lower value 0.0638
